# Screens as filed in PubChem BioAssay.
# Most compounds without a hit are left out; they make up all but 2.9% or so of the library.
# Cardio protect – modulators protecting cardiomyocytes from myocardial damage. H9c2 cardiomyocytes, H2O2 injury protection, ATPLite, 2 h. protection from H2O2 cell death, % at 20 µM. hit rate 0.63% among 360,000. AID 588492;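 active = compounds giving at least 50% protection of heart cells from peroxide-induced death in the single-dose screen, raw or plate-pattern-corrected value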;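 note: 0% = DMSO wells with peroxide and 100% = DMSO wells without peroxide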
# PfGluPho inh – PfG6PD (Plasmodium falciparum) enzyme inhibition; PfGluPho enzyme, NADPH resazurin-diaphorase fluorescence; inhibition, % at 20 µM; hit rate 0.78% among 350,000;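 active = inhibition reaching at least a set limit at 20 µM in the primary screen, cut at about 59% in these data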;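 note: 0% = DMSO wells with substrate and 100% = DMSO wells lacking glucose-6-phosphate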
# APOBEC3G inh – APOBEC3G (human) deaminase inhibition. hit rate 0.28% among 330,000. recombinant A3G, ssDNA deamination FAM/TAMRA fluorescence. inhibition, % at 20 µM;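 active = inhibition of at least 40% at 20 µM, with no more than 30% in the related APOBEC3A deaminase screen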;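 note: plate controls were DMSO wells with A3G for no effect and wells lacking A3G enzyme for full effect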
# Target sequence (Q9HC16 whole entry, looked up): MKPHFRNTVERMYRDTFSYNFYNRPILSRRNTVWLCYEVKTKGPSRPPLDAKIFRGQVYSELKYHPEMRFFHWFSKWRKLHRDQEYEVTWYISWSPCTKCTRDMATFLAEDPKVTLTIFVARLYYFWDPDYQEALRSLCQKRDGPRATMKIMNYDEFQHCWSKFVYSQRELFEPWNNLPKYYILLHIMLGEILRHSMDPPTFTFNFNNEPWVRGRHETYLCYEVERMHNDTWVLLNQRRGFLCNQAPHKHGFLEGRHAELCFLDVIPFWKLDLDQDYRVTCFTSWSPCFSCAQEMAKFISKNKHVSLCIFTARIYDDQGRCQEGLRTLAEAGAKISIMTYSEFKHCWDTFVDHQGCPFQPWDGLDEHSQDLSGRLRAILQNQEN
# H9c2 TAG inh – triacylglycerol accumulation inhibition; H9c2 cells, Nile Red lipid (TAG) fluorescence; cells loaded with 200 µM oleic acid; inhibition, % at 12.5 µM; hit rate 0.66% among 230,000; AID 651582;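 active = pattern-corrected inhibition of lipid staining of at least 50% with the nuclear-stain viability signal not falling by more than 50%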;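 note: 0% = DMSO wells and 100% = triacsin C control wells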
# A3A deaminase – blocks human APOBEC3A ssDNA deamination; P31941; recombinant A3A, FAM/TAMRA ssDNA deamination fluorescence; inhibition, % at 20 µM; hit rate 0.41% among 330,000;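 active = at least 40% inhibition at 20 µM here, with at most 30% in a related deaminase screen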;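 note: plate controls were A3A with DMSO for no effect and wells lacking A3A enzyme for full effect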
# Target sequence (P31941 whole entry, looked up): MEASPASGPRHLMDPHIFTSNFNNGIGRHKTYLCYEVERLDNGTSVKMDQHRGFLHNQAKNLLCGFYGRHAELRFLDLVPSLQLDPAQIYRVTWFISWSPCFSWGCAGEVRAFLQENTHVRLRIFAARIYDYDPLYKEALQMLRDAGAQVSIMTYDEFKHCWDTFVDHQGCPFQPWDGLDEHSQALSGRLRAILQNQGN
# NadD inh – inhibitors of Staphylococcus aureus NadD; purified NadD enzyme, colorimetric absorbance read-out; inhibition, % at 20 µM; hit rate 0.78% among 360,000; in the data active = inhibition above about 26%
# Active calls of the source: *; . = no result shown.
SMILES,Cardio protect,PfGluPho inh,APOBEC3G inh,H9c2 TAG inh,A3A deaminase,NadD inh
O=c1[nH]nc(-c2cccs2)c2ccccc12,69.5*,11.9,-1.5,-1.9,-1.7,-8.0
N#C/C(=C/c1ccc(-c2ccc([N+](=O)[O-])cc2)o1)c1nnc(N2CCOCC2)n1-c1ccccc1,27.2,-1.4,.,-4.4,.,-2.9
CCOC(=O)c1c(Nc2ccc(Cl)cc2)sc(/C=C2\C=Nc3ccccc32)c1O,1.1,-2.5,-4.1,-8.6,-4.5,32.7*
O=C1OC(C(=O)NCc2ccccc2)Cc2ccccc21 (stereo not drawn),-14.6,-26.0,-10.9,9.6,-3.5,-3.6
CCCC(=O)N(c1ccc2oc(=O)sc2c1)S(=O)(=O)c1ccccc1,56.5*,-0.8,-3.5,-4.1,-2.4,0.8
CCOc1ccccc1-c1c2cc(O)c(=O)cc-2oc2cc(O)c(O)cc12,60.1*,-14.6,.,.,.,26.6
O=c1[nH]n(CC2COC3(CCCCC3)O2)c(=O)c2ccccc12 (stereo not drawn),51.8*,-9.0,-1.4,.,-0.1,-3.9
CCOC(=O)c1c(N2C(=O)C=CC2=O)sc(C)c1C,-25.7,66.9*,9.9,.,-1.8,3.5
O=C(NC(c1ccccc1)c1ccc2ccccc2n1)C1CCN(Cc2ccc(Cl)c(Cl)c2)CC1 (stereo not drawn),-2.3,.,.,0.9,.,5.3
O=C(NN=Cc1ccccc1C(=O)O)c1ccc(NS(=O)(=O)c2cccs2)cc1,9.3,-9.3,-5.9,1.9,-4.2,2.0
Cc1ccc(C(=O)CN2C(=O)NC3(CCCCCC3)C2=O)c(C)c1,0.5,2.4,-3.9,-11.4,0.8,-3.0
Cc1ccc(-c2nc3c4ccccc4ccn3c2CC2CCCCC2)cc1,.,.,.,.,.,23.3
Cc1nc(NC(=O)c2cc3c(C)nn(-c4ccccc4)c3s2)sc1C(=O)Nc1ccccc1,64.5*,-10.9,-6.8,7.4,-5.6,4.7
Cn1c(=O)n(CCc2ccccc2)c(=O)c2c1nc1n2CCN1Cc1ccco1,98.1*,-4.7,-3.4,9.7,-0.9,-2.2
CCn1c2ccccc2c2cc(NC(=O)C(C)OC(=O)c3ccc(NC(=O)CC#N)cc3)ccc21 (stereo not drawn),11.9,-19.8,-5.7,18.0,-3.0,14.2
COc1cc2ccccc2cc1C(=O)Nc1sc2c(c1C(N)=O)CCN(C(C)C)C2,-17.2,.,-13.9,54.2*,-3.6,-2.7
CC(=NCCCn1ccnc1)c1c(-c2ccccc2)[nH]n(-c2nc3ccccc3s2)c1=O,59.3*,-16.3,-1.8,-19.0,2.4,19.7
CCOC(=O)c1c(NC(=O)Cn2nc([N+](=O)[O-])c(Br)c2C)sc2c1CCC(C)C2 (stereo not drawn),-3.8,-8.1,-2.2,10.0,-1.6,-4.5
CCOC(=O)c1cccc(Nc2nc(-c3cccnc3)nc3ccccc23)c1,54.7*,15.3,-6.5,52.9*,-4.2,-5.8
COc1cccc(-c2nnc(NC(=O)c3ccc(S(=O)(=O)N4CC(C)OC(C)C4)cc3)o2)c1 (stereo not drawn),55.5*,-25.9,-1.5,2.0,0.4,22.9
CNC(=O)/C(C#N)=C\c1ccc(CNS(=O)(=O)c2ccccc2)o1,-3.1,2.9,1.0,.,5.2,-0.3
CCOC(=O)c1ccc(NC2=CC(=O)C(=O)c3ccccc32)cc1,-31.4,46.4,-4.3,80.1*,-2.9,46.6*
COc1ccc(N2CCN(Cc3nc4scc(-c5cccs5)c4c(=O)[nH]3)CC2)cc1,-11.8,-5.3,-0.5,3.2,3.4,3.3
O=C(O)c1ccc(NC2=C/C(=N/S(=O)(=O)c3ccccc3)c3ccccc3C2=O)cc1,-23.9,106.9*,-8.0,-1.8,0.0,4.7
CC(=O)Nc1ccc(NC(=O)CSc2nnc(NC(=O)c3ccccc3F)s2)cc1,-19.9,-8.7,.,7.6,.,-3.6
SMILES,Cardio protect,PfGluPho inh,APOBEC3G inh,H9c2 TAG inh,A3A deaminase,NadD inh
CC(C(=O)NCc1ccccc1Cl)n1cc([N+](=O)[O-])cn1 (stereo not drawn),6.4,24.9,-4.3,3.8,1.4,2.9
O=C(O)c1ccc(C[n+]2c(-c3ccccc3)csc2Nc2ccccc2)cc1,-5.0,-29.4,5.6,.,1.0,10.0
Cc1c(O)c(CN2CCCCC2)cc2c1oc(=O)c1ccccc12,51.6*,-6.4,1.8,.,-2.8,-1.0
O=C1[C@H]2[C@@H](c3ccccc3)N[C@]3(CCCN(Cc4ccc(C(F)(F)F)cc4)C3=O)[C@H]2C(=O)N1Cc1ccccc1,24.6,23.1,.,1.3,.,7.8
CCCNC(=O)c1ccc(N2CCC3(CC2)CC(c2ccccc2)=NO3)c(NC(=O)c2ccco2)c1,89.8*,2.2,-13.3,17.5,-3.7,12.7
COC(=O)c1c(NC(=O)c2cccc(N3C(=O)CCC3=O)c2)sc2c1CCN(C(C)=O)C2,19.1,17.7,-4.3,-5.5,-0.2,1.7
Fc1ccc(/C=N/Nc2cc(N3CCOCC3)ncn2)cc1,2.8,10.9,-4.6,34.9,-4.7,-1.5
Cn1c(C(=O)Nc2ccc3c(c2)OCCO3)cc2c(=O)n(C)c3ccccc3c21,95.2*,54.2,-7.2,4.1,-2.5,1.0
CC1CC(C)CN(C(=O)CN2C(=O)NC3(CCCCCCC3)C2=O)C1 (stereo not drawn),3.9,5.5,-1.6,2.4,-3.0,-3.3
Cn1c(/N=C/c2c(O)ccc3ccccc23)nc2ccccc21,-9.6,75.7*,.,.,.,18.4
Cc1c(C#N)sc(C(N)=O)c1C,-2.2,9.6,-7.4,.,-5.5,1.9
COc1ccccc1Nc1nc(N)nc(CN2CCc3ccccc3C2)n1,7.8,4.1,-3.7,2.4,-0.6,-0.9
COc1ccc(-c2nnc(NC(=O)c3ccc(F)cc3)o2)cc1,67.8*,-18.8,1.0,-1.3,0.6,3.4
Cc1cccc(N(Cc2ccccc2)C(=O)CCl)c1,-8.4,-32.3,.,68.4*,.,0.0
COc1ccc(S(=O)(=O)N2CCc3ccccc32)cc1[N+](=O)[O-],-16.5,1.2,-0.7,.,-0.2,-7.1
CCOC(=O)c1nc(Nc2cccc(C)c2)c2ccccc2n1,7.0,2.5,-7.3,12.9,4.4,-4.1
CCOC(=O)[C@]12CCCC=C1N(Cc1ccco1)C(=O)[C@H](CC(=O)NCC1CCCCC1)C2,.,.,.,.,.,-0.3
Cn1c(N/N=C/c2cc3ccccc3nc2Cl)nc2ccccc21,-16.0,5.1,-2.6,.,5.1,6.6
Cc1cc(C)cc(N(CCC#N)C(=O)COC(=O)CN2C(=O)NC(C)(C)C2=O)c1,-5.0,9.4,-6.6,23.8,-3.4,2.2
Cc1c(C(=O)NCc2ccccc2)oc2ccc(S(=O)(=O)N3CCC4(CC3)OCCO4)cc12,10.8,5.9,-1.9,-5.9,1.9,3.8
c1ccc(CSC2=NNC(c3ccccn3)S2)cc1 (stereo not drawn),46.4,-40.4,-9.6,66.5*,-6.7,12.0
O=C(/C=C/c1ccccc1)NC(=S)NNC(=O)c1cccnc1,-7.0,-33.5,0.4,-9.1,1.4,6.5
CC1CN(S(=O)(=O)c2ccc(C(=O)Nc3nnc(-c4ccco4)o3)cc2)CC(C)O1 (stereo not drawn),11.2,0.3,2.5,8.6,2.8,9.2
COc1cc(/C=C2\C(=N)N3N=C(S(C)(=O)=O)SC3=NC2=O)cc(OC)c1OCCOc1ccccc1C,6.4,-7.1,2.1,.,2.6,25.6*
N#C/C(=C\c1ccc(N2CCOCC2)o1)c1ccccc1,-4.9,48.4,27.9,.,0.7,6.6
Cc1nc2nc(C)n(CCN3CCOCC3)c(=O)c2c(-c2cccc([N+](=O)[O-])c2)c1C(=O)CCCCCCCCCCN1CCC(c2ccccc2)(c2ccccc2)CC1,-21.2,38.6,.,126.9*,.,10.4
Cc1cc([N+](=O)[O-])ccc1-c1ccc(C2Nc3ccccc3C(=O)N2O)o1 (stereo not drawn),63.0*,-13.7,0.8,.,1.3,23.4
